# NPR2 activator – GC-B (human) receptor activation | P20594 | HEK293-GC-B cells, CNP EC30, cGMP TR-FRET; 0% at EC30 CNP, 100% saturating CNP | activation, % at 10 µM | 370,000 compounds, 0.11% hits;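 active = activation at 10 µM reaching about 35% in either raw or pattern-adjusted values, limit read from the data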
# Target sequence (P20594 whole entry, looked up): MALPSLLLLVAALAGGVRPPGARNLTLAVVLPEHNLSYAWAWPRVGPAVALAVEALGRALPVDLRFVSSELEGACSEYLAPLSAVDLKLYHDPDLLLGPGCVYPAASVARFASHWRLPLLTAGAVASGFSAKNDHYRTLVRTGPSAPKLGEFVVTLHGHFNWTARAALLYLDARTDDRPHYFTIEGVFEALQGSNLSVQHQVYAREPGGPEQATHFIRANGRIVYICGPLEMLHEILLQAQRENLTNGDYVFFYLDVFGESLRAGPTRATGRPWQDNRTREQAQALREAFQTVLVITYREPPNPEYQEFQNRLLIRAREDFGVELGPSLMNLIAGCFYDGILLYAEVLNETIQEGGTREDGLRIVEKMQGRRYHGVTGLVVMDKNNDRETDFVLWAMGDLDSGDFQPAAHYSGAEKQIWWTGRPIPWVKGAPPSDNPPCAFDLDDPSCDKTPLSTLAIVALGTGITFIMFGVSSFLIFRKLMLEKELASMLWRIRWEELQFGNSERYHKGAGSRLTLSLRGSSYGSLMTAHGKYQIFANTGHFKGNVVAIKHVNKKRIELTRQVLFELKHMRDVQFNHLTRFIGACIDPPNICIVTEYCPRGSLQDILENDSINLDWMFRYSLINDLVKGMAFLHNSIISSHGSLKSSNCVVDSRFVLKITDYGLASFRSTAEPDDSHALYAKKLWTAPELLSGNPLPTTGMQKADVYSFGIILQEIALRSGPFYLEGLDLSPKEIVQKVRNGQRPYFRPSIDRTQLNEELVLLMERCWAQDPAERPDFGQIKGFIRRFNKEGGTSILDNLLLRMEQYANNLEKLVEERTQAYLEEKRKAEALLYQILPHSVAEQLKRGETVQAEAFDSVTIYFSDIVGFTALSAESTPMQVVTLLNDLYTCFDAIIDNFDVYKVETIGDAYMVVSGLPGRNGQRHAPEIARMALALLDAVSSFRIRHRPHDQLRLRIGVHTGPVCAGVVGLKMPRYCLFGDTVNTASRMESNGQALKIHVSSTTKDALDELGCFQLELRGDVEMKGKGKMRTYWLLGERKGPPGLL
# ADAM10 inh – inhibits human ADAM10. 370,000 compounds, 0.62% hits. inhibition, % at 7 µM. O14672. recombinant ADAM10, EDANS/DABCYL FRET peptide cleavage, 3 h;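 active = inhibition above a per-campaign cutoff equal to the mean of compounds falling between control-based bounds plus 3 SD, cut at about 20% in these data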;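 note: 0% = DMSO wells while the 100% control is not disclosed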
# ADAM17 inh – inhibitors of human ADAM17. 370,000 compounds, 0.83% hits. P78536. AID 720648. inhibition, % at 6.95 µM. recombinant ADAM17, EDANS/DABCYL FRET peptide cleavage;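 active = inhibition above the mean of compounds lying between control limits plus 3 SD, set per campaign, cut at about 8.5% in these data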;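 note: 0% = DMSO-only wells as the low control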
# GC-A act – GC-A (human) enzyme activation | P16066 | HEK293 GC-A cells, cGMP TR-FRET, EC30 ANP; 0% at EC30 ANP, 100% saturating ANP | activation, % at 10 µM | 370,000 compounds, 0.14% hits | AID 1671463; in the data active = activation above about 40%
# ADAM10 ctr – inhibits human ADAM10 in ADAM17 exosite counter-screen. 2,900 compounds, 47% hits. shares compounds with ADAM17 inh. inhibition, % at 6.95 µM. AID 743256. recombinant ADAM10, EDANS/DABCYL FRET peptide cleavage, 3 h;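 active = mean inhibition over the triplicate runs exceeds the activity threshold set in the earlier primary screen, cut at about 20% in these data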;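 note: 0% = DMSO wells and 100% = marimastat wells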
# ADAM17 confirm – confirmation of inhibitors of human ADAM17; shares compounds with ADAM17 inh; recombinant ADAM17, EDANS/DABCYL QFRET peptide cleavage; inhibition, % at 6.95 µM; 2,900 compounds, 65% hits; AID 743257;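 active = mean inhibition across replicates above the hit cutoff set in the primary screen, cut at about 8.5% in these data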;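 note: 0% = DMSO wells and 100% = marimastat wells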
# * marks the source's active call; other numbers are inactive results; . = no result shown. Only some compounds are listed: those with a hit (about 1.3% of all), similar ones and a draw of the others.
SMILES,NPR2 activator,ADAM10 inh,ADAM17 inh,GC-A act,ADAM10 ctr,ADAM17 confirm
CCOC(=O)C1=C(C)Nc2ccccc2N/C1=N\S(=O)(=O)c1ccc(Cl)cc1,4,0,12*,-1,4,5
COC(=O)C1=C(C)N(Cc2cccc(C(F)(F)F)c2)C(=NCc2ccc3c(c2)OCO3)NC1c1ccc(F)cc1 (centres undefined),-18,-7,9.9*,-21,19,12*
COc1ccccc1C(=O)NC(=O)COC(=O)CCNS(=O)(=O)c1ccccc1,1,-4,2,1,.,.
Cc1c(C(=O)OCc2nc3scc(-c4ccccc4)c3c(=O)[nH]2)cccc1[N+](=O)[O-],6,2,0,0,.,.
O=C(Nc1ccc2nc(C(F)(F)F)[nH]c2c1)[C@@H]1O[C@H](CO)[C@@H](O)[C@H]1O,-3,-19,0,5,.,.
Cc1ccc(NC(=O)CSc2nnc(-c3n[nH]c4ccccc34)n2-c2ccccc2)c(C)c1,-5,19,9.3*,-5,4,10*
CNC(=O)c1[nH]cnc1C(=O)NCC(=O)OC(C)(C)C,0,-3,-6,1,.,.
O=c1[nH][nH]c2c1[C@@H](c1ccc(F)cc1)O[C@H](CCc1ccccc1)C2,-4,19,8,-3,.,.
C=CC[C@@H](CC(=O)N[C@@H](CO)Cc1ccccc1)C(=O)N[C@H](COC(=O)[C@@H](CC=C)Cc1ccc(F)cc1)C(C)(C)C,1,13,6,0,.,.
Cc1nn(Cc2noc(C(=O)NCc3ccccn3)n2)c(C)c1Br,7,9,9.6*,2,-2,1
O=C(CCc1ccccc1)Nc1ccnn1C1CCN(Cc2ncc[nH]2)CC1,1,-12,-5,4,.,.
COc1ccc(NC(=O)O/N=C/c2ccc(Br)cc2)cc1,1,13,10*,-1,-1,1
C[C@@H]1CN([C@H](C)CO)C(=O)c2c(c3ccccc3n2C)-c2ccccc2CO[C@H]1CN(C)Cc1ccc(-c2ccccc2)cc1,-5,8,8.9*,0,17,8
CCOC(=O)Cn1cnc2c(nnn2-c2cccc(Cl)c2)c1=O,-4,2,-1,-2,.,.
C=CC[C@@H]1NN2C(=O)[C@@H](CCc3ccccc3)[C@@H]3c4ccccc4C=NN3[C@@H]2c2ccccc21,1,3,0,1,.,.
COC(=O)C1=C(C)N(Cc2cccc(C(F)(F)F)c2)C(=NCc2ccc(C(F)(F)F)cc2)NC1c1ccc(F)cc1 (centres undefined),-5,4,9.5*,-12,22*,12*
Cc1ccc(OCc2nnc(SCC(=O)Nc3cccc4ccccc34)n2-c2ccccc2)cc1,-5,12,4,-5,.,.
COC(=O)[C@]12CCCCC=C1N(Cc1cccc3ccccc13)C(=O)[C@H](CC(=O)NCc1cccc3ccccc13)C2,1,16,12*,-3,23*,12*
O=S(=O)(c1ccccc1F)N1CCC(c2nc3ccccc3o2)CC1,-7,-3,9.1*,-4,13,4
COc1ccc(C(=O)N2CCCC2(C)C(=O)O)cc1C(F)(F)F (centres undefined),-8,-3,-3,1,.,.
COc1ccc(CCC(=O)N2CCN(S(=O)(=O)c3ccc(C)cc3)CC2)cc1,0,-9,-3,-2,.,.
Cc1ccc2nc3n(c(=O)c2c1)-c1ccc(Cl)cc1C(=O)NC3Cc1ccccc1 (centres undefined),2,2,11*,-7,-9,-1
CCCCOC(=O)c1ccc(NC(=O)COC(=O)CN2C(=O)NC3(CCCC3)C2=O)cc1,-2,5,9.2*,3,21*,13*
COc1ccc(C(=O)Nc2ccccc2C(=O)N2CCOCC2)cc1Br,-1,0,-2,1,.,.
C=CC[C@H](CC(=O)N[C@H](CO)Cc1ccccc1)C(=O)N[C@H](COC(=O)[C@H](CC=C)CC(=O)OC(C)(C)C)Cc1c[nH]c2ccccc12,-3,18,11*,-6,26*,13*
SMILES,NPR2 activator,ADAM10 inh,ADAM17 inh,GC-A act,ADAM10 ctr,ADAM17 confirm
O=C(CN1CCN(c2ccccc2)CC1)Nc1ccccc1Cl,-1,6,-1,-4,.,.
COc1cc(F)ccc1-c1csc(C(C)(O)c2ccccc2)n1 (centres undefined),-9,18,10*,2,24*,11*
COc1ccccc1C1CC(c2ccc(Br)cc2)=NN1C(=O)c1cccnc1 (centres undefined),-10,17,9.7*,-6,9,8
Cc1ccccc1OCCC(=O)N1CCN(S(=O)(=O)c2ccc(Br)cc2)CC1,-3,-2,-4,-7,.,.
CCOC(=O)[C@]12CCCCC/C=C\1N(Cc1ccc(OC)cc1)C(=O)[C@H]2CC(=O)N1CCSCC1,-8,3,-2,-4,.,.
COc1ccccc1-c1csc(C(O)(c2ccccc2)C(F)(F)F)n1 (centres undefined),0,17,10*,2,34*,19*
CCOC(=O)C1=CCN(S(=O)(=O)c2ccc(C)cc2)C1c1ccc(CC)cc1 (centres undefined),-1,-10,8.8*,-4,20*,16*
COc1ccc(CCC(=O)Nc2cc(Cl)ccc2N2CCN(C)CC2)cc1,-29,9,-4,-36,.,.
CCc1ccc(/C=C2/Sc3ccccc3N(CC(=O)NCC3CCCO3)C2=O)cc1 (centres undefined),3,8,8.8*,2,15,6
C=CCC[C@@H](Cc1ccc(F)cc1)C(=O)OC[C@@H](NC(=O)[C@@H](CC=C)CC(=O)N[C@H](CO)Cc1ccccc1)C(C)(C)C,-4,18,9.6*,-10,35*,18*
COc1cccc(C(=O)COc2cccc(NC(=O)c3ccco3)c2)c1,-1,6,9.2*,2,7,7
C=CC[C@@H](CC(=O)N[C@H](CO)Cc1ccccc1)C(=O)N[C@H](COC(=O)[C@@H](CC=C)CC(=O)OC(C)(C)C)Cc1ccccc1,-8,10,9.6*,-5,19,8
Cc1ccc(C(C)C)c(OCC(=O)NNCC(=O)Nc2cccc(F)c2)c1,-4,-1,3,-9,.,.
COc1ccccc1-c1cc(C(=O)Nc2sc3c(c2C#N)CCC(C)C3)c2ccccc2n1 (centres undefined),0,-8,9.9*,0,-34,2
CS(=O)(=O)N(CC(=O)Nc1ccc(F)c(F)c1)c1cccc([N+](=O)[O-])c1,-3,-16,2,-2,.,.
C=CCn1c(SCC(=O)Nc2cccnc2Cl)nnc1-c1ccc(Cl)cc1,0,-4,-5,-4,.,.
C[C@H]1[C@@H](N(C)CC2CCCCC2)CC[C@@]23CCCN2C(=O)CCC[C@@H]13,-3,-4,-4,-2,.,.

# Compound activity from PubChem.
